High-throughput results as filed in PubChem.
D2 PAM-1 = HTS Assay for Positive Allosteric Modulators of the Human D2 Dopamine Receptor: Primary Screen for Potentiators; potentiation, % at 10 µM; 340,000 compounds, 0.34% hits; D(2) dopamine receptor (Homo sapiens), P14416; HEK293 T-REx D2, calcium flux, EC20 dopamine potentiation;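 active means potentiation over 3 SD above the plate norm, cut at about 30% in these data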; further: 0% is about no effect
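Tetracycline-induced HEK293 T-REx cells force-coupled to calcium signalling expressed D2; compounds were pin-added after a 10 s baseline, read kinetically 180 s, then an EC20 dopamine challenge followed with a further 180 s calcium read.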
D2 ag-1 = HTS Assay for Allosteric Agonists of the Human D2 Dopamine Receptor: Primary Screen for Agonists; D(2) dopamine receptor (Homo sapiens), P14416; HEK293 T-REx D2 cells, calcium flux agonist mode; activation, % at 2 µM; 340,000 compounds, 0.53% hits; AID 485358, 2010;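 active means activation over 3 SD above normal in the single-dose calcium agonist read, cut at about 30% in these data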; further: 0% is about no effect
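HEK293 Trex D2 cells, tetracycline-induced, o/n 30 C 5% CO2; no-wash Ca dye, RT 30–90 min; 10-cycle baseline, 23 nl cpd added, kinetic Ca read 180 s; agonist hits = positive Ca response.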
D2 antag = HTS Assay for Allosteric Antagonists of the Human D2 Dopamine Receptor: Primary Screen for Antagonists; HEK293 TREx D2 cells, calcium flux, dopamine EC80; 340,000 compounds, 2% hits; AID 485344, 2010; D(2) dopamine receptor (Homo sapiens), P14416; inhibition, % at 10 µM; in the data active means inhibition above about 30%; inactive means below that, where a call was filed; further: 0% is about no effect
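Antagonism is scored as inhibition of an EC80 dopamine-evoked calcium signal in a force-coupled, tetracycline-inducible HEK293 T-REx D2 line, with compound present 180 s before agonist.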
D2 ag-2 = Beta-Arrestin HTS for Positive Allosteric Modulators of the Human D2 Dopamine Receptor: Agonists; DiscoveRx PathHunter D2 beta-arrestin, luminescence, 90 min; 100% = 57 uM dopamine signal; D(2) dopamine receptor (Homo sapiens), P14416; AID 624465, 2012; activation, % (concentration not given with the values); 360,000 compounds, 0.084% hits; in the data active means activation above about 40%; inconclusive means between about 15% and that limit
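DiscoveRx PathHunter D2 beta-arrestin cells (2,100/well) attached overnight, then compound-stimulated 90 min at 37 C in HBSS/10 mM HEPES/0.1% Tween-20 buffer; beta-galactosidase complementation read by luminescence after 1 h at ambient temperature. Dopamine 57 uM final (EC100) as control.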
D2 PAM-2 = Beta-Arrestin HTS for Positive Allosteric Modulators of the Human D2 Dopamine Receptor: Potentiators; 360,000 compounds, 0.23% hits; potentiation, % (concentration not given with the values); DiscoveRx D2 beta-arrestin cells, luminescence, 90 min; 100% = 57 uM dopamine signal; D(2) dopamine receptor (Homo sapiens), P14416; AID 624464, 2012; in the data active means potentiation above about 50%; inconclusive means mostly about 30% to 49%
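PathHunter beta-arrestin assay in DiscoveRx D2 cells. Compounds were added with an EC20 of dopamine (50 nM final) for 90 min at 37 deg C. Luminescence was read 1 h after detection reagent, with 57 uM dopamine as the EC100 control.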
D3 arrestin ag = qHTS of D3 Dopamine Receptor Agonist: D3 Dopamine Receptor B-arrestin Agonist Confirmatory Assay; shares compounds with D2 ag-1; Potency, µM (titrated, usually from 76.9 µM), without a hit: at the top dose activation, most hits filed as activators; 2,300 compounds, 4% hits; DiscoveRx D3 beta-arrestin cells, luminescence, 90 min;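 further: potency means the concentration at half of the fitted maximal effect; 100% = dopamine control response; nearly all actives have a fitted effect of over 70% in size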
Target sequence (P35462 whole entry, looked up): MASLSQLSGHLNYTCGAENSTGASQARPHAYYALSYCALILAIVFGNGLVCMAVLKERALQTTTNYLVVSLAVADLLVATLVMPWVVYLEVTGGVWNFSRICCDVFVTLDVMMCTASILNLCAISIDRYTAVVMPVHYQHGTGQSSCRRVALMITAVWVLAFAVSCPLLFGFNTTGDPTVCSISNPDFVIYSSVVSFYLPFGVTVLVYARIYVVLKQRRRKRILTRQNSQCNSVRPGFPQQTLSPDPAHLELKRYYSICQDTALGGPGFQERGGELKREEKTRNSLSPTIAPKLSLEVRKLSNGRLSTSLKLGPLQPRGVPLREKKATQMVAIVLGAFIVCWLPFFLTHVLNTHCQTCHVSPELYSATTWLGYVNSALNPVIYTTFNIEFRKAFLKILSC
D2 ag-3 = qHTS of D3 Dopamine Receptor Agonist: D2 Dopamine Receptor B-arrestin Agonist Counterscreen; Potency, µM (titrated, usually from 76.9 µM), without a hit: at the highest dose activation, hits mostly activators; shares compounds with D2 ag-1; 2,300 compounds, 5.9% hits; DiscoveRx PathHunter D2 beta-arrestin, luminescence, 90 min; response scale: percent relative to full dopamine signal; further: potency means the concentration at half of the fitted maximal effect; % of control where 0% means no effect; nearly all actives have a fitted effect of over 70% in size
Active calls of the source: *; ? = inconclusive; . = no result shown; ! = repeats disagree. An excerpt weighted towards active compounds, which were near 2.4% of everything screened. Unless noted, the call rests on the fitted dose curve; in most records, active means well fitted activation curve with a large enough effect; inconclusive means small, poorly fitted or top-dose-only effect; inactive means flat fitted curve, though single readings scatter.

SMILES	D2 PAM-1	D2 ag-1	D2 antag	D2 ag-2	D2 PAM-2	others
COc1ccccc1N1CCN(Cc2ccc(Br)s2)CC1	-23	61*	85*	1	-4	D3 arrestin ag=-8%;D2 ag-3=8%
CCCOC(=O)c1ccccc1C(=O)OCCC	7	-1	-5	8	-8	D3 arrestin ag=-8%;D2 ag-3=-3%
CC(C(N)=O)N1CC(c2ccccc2)CC1=O (stereo not drawn)	-19	45*	0	1	-12	D3 arrestin ag=0%;D2 ag-3=-2%
Nc1c([N+](=O)[O-])cc(F)c(N2CCNCC2)c1Br	11	-4	10	1	-12
CC(=O)N1CCC(N2CCCC(C(=O)c3cccc(Cl)c3)C2)CC1 (stereo not drawn)	-12	84*	78*	58*	55*	D3 arrestin ag=?;D2 ag-3=?
CCN(CC)CCCOC(=O)C(OC(C)C)(c1ccccc1)c1ccccc1	-25	-1	57*	-2	-17
CCC(CO)NC(=O)C1C=C2c3cccc4[nH]cc(c34)CC2N(C)C1 (stereo not drawn)	-19	84*	81*	114*	?	D3 arrestin ag=2.8µM*;D2 ag-3=7.1µM*
COc1cc(C)cc(CN2CC=C(c3ccccc3)CC2)c1O	-30	-8	88*	8	-21
C[C@@H]1C[C@H]2OC(=O)C3(CO3)[C@H]2[C@H](O)[C@]2(C)C(=O)C3OC3[C@@H]12 (stereo partly drawn)	15	0	41*	.	.
Cc1ccc(-n2c(O)c(C=N)c(=O)n(-c3ccc(C)cc3)c2=O)cc1	-1	1	-4	1	-8
CC[C@@H](CO)NC(=O)[C@@H]1C=C2c3cccc4c3c(cn4C)C[C@H]2N(C)C1	-18	54*!	47*	14	-21	D3 arrestin ag=?;D2 ag-3=27%
COc1ccccc1-c1nn2c(=O)cc(CN3CCN(C(=O)COc4ccccc4Cl)CC3)nc2s1	-10	0	.	.	.
COc1ccccc1N1CCN(Cc2ccccc2)CC1	-19	31*	97*	2	-67	D3 arrestin ag=-10%;D2 ag-3=-2%
CSc1ccc(CN2CCN(c3ccccc3C)CC2)cc1	-32	0	71*	3	-15
CC(=O)c1cccc(OCC(O)CN2CC=C(c3ccccc3)CC2)c1 (stereo not drawn)	-29	79*	80*	42*	51*	D3 arrestin ag=?;D2 ag-3=?
O=c1[nH]c2ccccc2n1C1CCN(CCCC(c2ccc(F)cc2)c2ccc(F)cc2)CC1	-29	2	87*	1	-29
CCOc1ccc(CN(CCc2ccc3c(c2)OCO3)Cc2ccc(OC)c(Br)c2)cc1	-19	25	.	.	.
CCCn1cc2c3c(cccc31)C1CC(C)CN(C)C1C2 (stereo not drawn)	-29	39*	87*	.	.
CCCN1CCCC(C(=O)c2cc(C)c(OC)c(C)c2)C1 (stereo not drawn)	-27	1	86*	-2	-13
N#C/C=C/C#N	5	0	3	2	-1	D3 arrestin ag=-2%;D2 ag-3=-5%
O=c1c2ccccc2nc(/C=C/c2ccccc2F)n1-c1cccc(O)c1	2	.	.	.	.
CN1CC[C@]2(c3cccc(O)c3)Cc3nc4ccccc4cc3C[C@H]2C1	-7	-1	40*	.	.
COc1ccccc1N1CCN(Cc2ccc(F)cc2)CC1	-22	38*	76*	6	-11	D3 arrestin ag=-4%;D2 ag-3=-1%
CN1CCN(Cc2ccc(Br)s2)CC1	-22	-1	13	3	-24
Cc1ccc(Cn2cccc(C(=O)Nc3ccc4c(c3)OCCO4)c2=O)cc1	-1	-1	.	.	.
SMILES	D2 PAM-1	D2 ag-1	D2 antag	D2 ag-2	D2 PAM-2	others
Cc1cccc(-n2c(/C=C/c3cn(C)c4ccccc34)nc3ccccc3c2=O)c1	-4	0	.	.	.
Cc1cccc(NC(=O)Cn2cc(C(=O)c3ccccc3)c3ccccc32)c1C	-4	1	.	.	.
COc1ccc(OCC(=O)N2CCN(CCc3ccccn3)CC2)cc1	8	1	.	.	.
CCCCCc1nc2c(c(=O)c3ccccc3n2C)c(=O)n1C1CCCCCC1	-15	36*	46*	-2	-6	D3 arrestin ag=16%;D2 ag-3=3%
Cc1ccccc1-n1c(/C=C/c2ccc(O)cc2)nc2ccccc2c1=O	5	1	.	.	.
O=C(Nc1ccc(F)c(Cl)c1)N(Cc1ccc2c(c1)OCO2)C1CCN(Cc2ccccc2)CC1	-4	1	.	.	.
COC(=O)C1=C(C(=O)OC)SC2(S1)C(C(=O)OC)=C(C(=O)OC)Sc1c2ssc1=O	.	.	.	-15	-49
COC(=O)C1=C(c2ccc(-c3ccccc3)c(F)c2)C[C@@H]2CC[C@H]1N2C(=O)NCCOc1ccccc1Cl	-5	0	-8	-3	-16	D3 arrestin ag=-1%;D2 ag-3=0%
O=C(Nc1ccc2c(c1)OCCO2)c1cccn(Cc2cccc(F)c2)c1=O	16	0	.	.	.
Cc1oc2cc3oc(=O)c(CCC(=O)N4CCCCC4)c(C)c3cc2c1C	8	.	.	.	.
CCCCCCCCCOc1ccc2[nH]cc(CCN)c2c1	-18	2	13	.	.
CCOc1ccc2nc(NC(=O)c3cccn(Cc4ccc(Cl)cc4)c3=O)sc2c1	14	.	.	.	.
Cc1cccc(Cn2cccc(C(=O)Nc3cc(C)on3)c2=O)c1	-1	-1	.	.	.
Cc1cc(C)cc(N2C(=O)NC(=O)/C(=C\c3cccn3-c3ccc(Cl)cc3)C2=O)c1	9	0	38*	1	-7
CCc1ccc(-c2nn(Cc3ccccc3)cc2C=O)cc1	-4	1	35*	-7	0
C[C@H](CO)N1C[C@H](C)[C@@H](CN(C)C(=O)Oc2ccc3ccccc3c2)OCc2cn(nn2)CCCC1=O	.	.	.	6	13
CC1CCCN(c2ccc(C(=O)N3CCC4(CC3)OCCO4)cc2[N+](=O)[O-])C1 (stereo not drawn)	6	3	-4	0	-6
CCOC(=O)C1CCN(Cc2ccc(Cl)nc2)CC1	-20	47*	47*	4	-13	D3 arrestin ag=-3%;D2 ag-3=1%
